Results as given in PubChem BioAssay (NCATS).
Values joined by “and” are separate entries in the source; they are usually repeats but may differ in a detail not shown here. Equal values may be shown once. Records with an inconclusive call do not appear. A structure can be active in one record and inactive in another. Active and inactive are the calls of the source. The call rests on the fitted dose curve; in most records, active means well fitted curve in the direction sought with a large enough effect; inconclusive means small, poorly fitted or top-dose-only effect, or another doubt; inactive means no such curve, though single readings can be large; an effect the other way counts as inactive or inconclusive.

Columns and labels:
[1] = Viability qHTS for spleen associated tyrosine kinase inhibitor (SYKi) naive MV4-11 cells (AID 1963823); conditions: MV4-11 AML viability, CellTiter-Glo luminescence, 72 h; series mostly up to 45 µM; further: nearly all actives have a fitted effect of over 40% in size; further: potency means the concentration at half of the fitted maximal effect
How it was run: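 Viability of MV4-11 AML cells lacking prior SYK inhibitor exposure is scored by CellTiter-Glo luminescence following 72 hr compound incubation at 37 C, 5% CO2, seeded at 500 cells per well.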

[2] = Quantitative highthroughput screen to assess conditional lethalithy of NOMO1 cells grown in RPMI1640 with untreated serum (RPMI+s) (AID 1963876); conditions: NOMO1 AML cells in RPMI+serum, CellTiter-Glo viability, 48 h; series mostly up to 45.8 µM; further: nearly all actives have a fitted effect of over 35% in size; further: potency means the concentration at half of the fitted maximal effect;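 on Viability: 100% = DMSO wells and 0% = empty wells without cells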
How it was run: (§1)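 Each medium arm—HPLM with 10% dialyzed FBS, or RPMI1640 with 5 mM glucose and 10% untreated or dialyzed FBS—was screened against an 11-point, 3-fold compound titration for 48 h at 37 °C, with CellTiter-Glo luminescence as endpoint.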

[3] = Quantitative highthroughput screen to assess conditional lethalithy of NOMO1 cells grown in RPMI1640 with dialyzed fetal bovine serum (RPMI+ds) (AID 1963877); conditions: NOMO1 in RPMI+dialyzed FBS viability, ATP luminescence, 48 h; series mostly up to 45.8 µM; further: nearly all actives have a fitted effect of over 30% in size; further: potency means the concentration at half of the fitted maximal effect;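 on Viability: 100% = DMSO control wells and 0% = empty wells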
How it was run: as §1

[4] = Quantitative highthroughput screen to assess conditional lethalithy of NOMO1 cells grown in Human Plasma-Like Medium with dialyzed fetal bovine serum (HPLM+ds) (AID 1963878); conditions: NOMO1 AML cells in HPLM+ds, CellTiter-Glo viability, 48 h; series mostly up to 45.8 µM; further: nearly all actives have a fitted effect of over 35% in size; further: potency means the concentration at half of the fitted maximal effect;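 on Viability: 100% = DMSO wells and 0% = empty wells on each plate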
How it was run: as §1

[5] = Quantitative highthroughput screen to assess conditional lethalithy of P12 Ichikawa cells grown in Human Plasma-Like Medium with dialyzed fetal bovine serum (HPLM+ds) (AID 1963879); conditions: ATP luminescence, 48 h; Potency: viability; series mostly up to 45.8 µM; further: nearly all actives have a fitted effect of over 35% in size; further: potency means the concentration at half of the fitted maximal effect
How it was run: as §1

[6] = Quantitative highthroughput screen to assess conditional lethalithy of P12 Ichikawa cells grown in RPMI1640 with dialyzed fetal bovine serum (RPMI+ds) (AID 1963880); conditions: ATP luminescence, 48 h; Potency: P12-Ichikawa viability; series mostly up to 45.8 µM; further: nearly all actives have a fitted effect of over 35% in size; further: potency means the concentration at half of the fitted maximal effect;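 on Viability: 100% = DMSO wells and 0% = empty wells on each plate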
How it was run: as §1

[7] = Quantitative highthroughput screen to assess conditional lethalithy of P12 Ichikawa cells grown in RPMI1640 with untreated serum (RPMI+s) (AID 1963881); conditions: ATP luminescence, 48 h; Potency: viability; series mostly up to 45.8 µM; further: nearly all actives have a fitted effect of over 35% in size; further: potency means the concentration at half of the fitted maximal effect;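 on Viability: 100% = DMSO wells and 0% = empty wells without cells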
How it was run: as §1

[8] = Quantitative highthroughput screen to assess conditional lethalithy of SEM cells grown in Human Plasma-Like Medium with dialyzed fetal bovine serum (HPLM+ds) (AID 1963882); conditions: SEM B-ALL cells in HPLM+ds, CellTiter-Glo viability, 48 h; series mostly up to 45.8 µM; further: nearly all actives have a fitted effect of over 35% in size
How it was run: as §1

[9] = Quantitative highthroughput screen to assess conditional lethalithy of SEM cells grown in RPMI1640 with unreated serum (RPMI+s) (AID 1963883); conditions: SEM B-ALL cells, CellTiter-Glo viability, 48 h; series mostly up to 45.8 µM
How it was run: as §1

[10] = Quantitative highthroughput screen to assess conditional lethalithy of SEM cells grown in RPMI1640 with dialyzed fetal bovine serum (RPMI+ds) (AID 1963884); conditions: SEM B-ALL cells, RPMI+dialyzed FBS, CellTiter-Glo viability, 48 h; series mostly up to 45.8 µM; further: nearly all actives have a fitted effect of over 35% in size; further: potency means the concentration at half of the fitted maximal effect;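 on Viability: 100% = DMSO control wells and 0% = empty wells without cells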
How it was run: as §1

[11] = Cellular viability qHTS for adrenocortical cancer (ACC) cell line SW-13 (AID 1963989); conditions: SW-13 ACC cells viability, CellTiter-Glo, 48 h; activity (max response): stronger effect = lower value; further: nearly all actives have a fitted effect of over 65% in size; further: potency means the concentration at half of the fitted maximal effect;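 on activity (max response): cells grown in serum-free medium with ITS supplement; on the % scale 0 is the no-effect control and ±100 the full control effect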
How it was run: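 Viability was read as CellTiter-Glo luminescence after 48 h compound treatment (up to 46 uM final) of SW-13 cells grown serum-free; titration curves were fit with a four-parameter logistic model to give IC50 and efficacy.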

[12] = Cellular viability qHTS for adrenocortical cancer (ACC) cell line NCI-H295R (AID 1963990); conditions: CellTiter-Glo ATP luminescence, 48 h; series mostly up to 46.1 µM; further: nearly all actives have a fitted effect of over 60% in size; further: potency means the concentration at half of the fitted maximal effect
How it was run: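 CellTiter-Glo ATP luminescence, read 48 h after compound addition, measured viability of NCI-H295R adrenocortical cells grown serum-free with ITS. Final concentrations spanned up to 46 uM. Data normalized to DMSO and doxorubicin, fitted for IC50 and maximal response.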

COC(=O)C1=C(C)NC(C)=C(C(=O)OCCCN2CCC(c3ccccc3)(c3ccccc3)CC2)C1c1cccc([N+](=O)[O-])c1 (configuration not stated)
active: Potency [1] 4.68 µM and 8.41 µM | Potency [11] 5.62 µM and 13 µM | Potency [12] 7.08 µM and 8.2 µM
inactive: Potency [2] | Potency [3] | Potency [4] | Potency [5] | Potency [6] | Potency [7] | Potency [8] | Potency [9] | Potency [10]

CCCCC(CC)COC(=O)C(C#N)=C(c1ccccc1)c1ccccc1 (configuration not stated)
active: Potency [1] 26.6 µM
inactive: Potency [2] | Potency [3] | Potency [4] | Potency [5] | Potency [6] | Potency [7] | Potency [8] | Potency [9] | activity (max response) [11] 0.298% and -14.7% | Potency [12]

c1cc(CN2CCCNCCNCCCNCC2)ccc1CN1CCCNCCNCCCNCC1
inactive: Potency [1] | Potency [2] | Potency [4] | Potency [5] | Potency [6] | Potency [7] | Potency [8] | Potency [9] | Potency [10] | activity (max response) [11] -19.4% | Potency [12]

O=C(NCC1CN(c2ccc(N3CCOCC3=O)cc2)C(=O)O1)c1ccc(Cl)s1 (configuration not stated)
active: Potency [2] 0.418 µM | Potency [5] 2.96 µM | Potency [7] 2.96 µM
inactive: Potency [1] | Potency [8] | Potency [9] | Potency [10] | activity (max response) [11] -21.7% and -9.76% | Potency [12]

CC[C@@]1(O)C[C@H](O[C@H]2C[C@H](N(C)C)[C@H](O[C@H]3C[C@H](O)[C@H](O[C@H]4CCC(=O)[C@H](C)O4)[C@H](C)O3)[C@H](C)O2)c2c(cc3c(c2O)C(=O)c2c(O)cccc2C3=O)[C@@H]1C(=O)OC
inactive: Potency [5]
active: Potency [1] 1.66 µM | Potency [4] 1.18 µM | Potency [6] 16.6 µM | Potency [10] 0.0662 µM | Potency [11] 10 µM | Potency [12] 22.4 µM

CC1(C)Cc2c(sc(NC(=S)NC(=O)c3ccccc3)c2C(=O)O)CO1
inactive: Potency [4] | Potency [5] | Potency [6] | Potency [7] | Potency [8] | Potency [9] | Potency [10] | activity (max response) [11] 11% | Potency [12]
active: Potency [1] 14.8 µM

CCC[C@H]1C[C@H](C(=O)N[C@@H]([C@@H]2O[C@@H](SC)[C@@H](O)[C@@H](O)[C@@H]2O)[C@H](C)Cl)N(C)C1
inactive: Potency [1] | Potency [2] | Potency [3] | Potency [4] | Potency [8] | Potency [9] | Potency [10]

OC(CCN1CCCCC1)(c1ccccc1)C1CC2C=CC1C2 (configuration not stated)
inactive: Potency [1] | Potency [2] | Potency [3] | Potency [6] | Potency [7] | Potency [8] | Potency [9] | Potency [10] | activity (max response) [11] -4.13% and -26% | Potency [12]

CS(=O)(=O)c1ccc(C2=C(c3ccccc3)C(=O)OC2)cc1
inactive: Potency [1] | Potency [2] | Potency [3] | Potency [5] | Potency [6] | Potency [7] | activity (max response) [11] -9.09% | Potency [12]
active: Potency [10] 10.5 µM

Cc1cccc(Nc2nc(-c3ccncc3)cs2)c1
inactive: Potency [2] | Potency [4]
active: Potency [1] 8.2 µM | Potency [6] 18.7 µM | Potency [12] 25.1 µM

COc1cc2c(Oc3ccc(NC(=O)C4(C(=O)Nc5ccc(F)cc5)CC4)cc3F)ccnc2cc1OCCCN1CCOCC1
inactive and 2.6 nM (active): Potency [1]
active: Potency [2] 11.8 µM | Potency [4] 13.2 µM | Potency [5] 1.48 µM | Potency [6] 1.66 µM | Potency [11] 3.16 µM | Potency [12] 2.82 µM

Cc1cccc(Nc2ccncc2S(=O)(=O)NC(=O)NC(C)C)c1
inactive: Potency [1] | Potency [2] | Potency [3] | Potency [5] | Potency [6] | Potency [7] | Potency [8] | Potency [9] | Potency [10] | activity (max response) [11] -3.35% | Potency [12]

O=C(O)CCC=CCC[C@@H]1[C@H](N2CCCCC2)[C@@H](O)C[C@@H]1OCc1ccc(-c2ccccc2)cc1
inactive: Potency [1] | Potency [3] | Potency [5] | Potency [7] | Potency [8] | Potency [9] | Potency [10] | activity (max response) [11] -17.1% | Potency [12]

CC(C)C[C@H](NC(=O)[C@@H](O)[C@H](N)Cc1ccccc1)C(=O)O
inactive: Potency [1] | activity (max response) [11] 9.42% | Potency [12]
active: Potency [3] 20.9 µM
